# An excerpt weighted towards active compounds, which were near 5.7% of everything screened.
# KB-V1 cytotox: kills drug-selected multidrug resistant KB-V1 cells; KB-V1 MDR cells viability, CellTiter-Glo, 72 h; AID 1347076; 400,000 tested, 3.4% active; Potency, µM (doses to about 46.1 µM), actives largely listed as cytotoxic; further: potency means the concentration at half of the fitted maximal effect; nearly all actives have a fitted effect of over 60% in size
#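 Compound-treated KB-V1 multidrug-resistant cells, 72 h, 37 degrees C; viability by CellTiter-Glo. Fitted qHTS curves give the values.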
# PI4K2A block: blocks human PI4K2A kinase activity; purified PI4K2A, ADP-Glo luminescence, 1 h; hits give low values; Q9BTU6; 420,000 tested, 0.13% active; activity change, negative = inhibition, % at 76.9 µM; in the data active means activity change below about -50%; inconclusive means mostly about -30% to -49%;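 further: -100% = wells without enzyme as full effect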
# Target sequence (Q9BTU6 whole entry, looked up): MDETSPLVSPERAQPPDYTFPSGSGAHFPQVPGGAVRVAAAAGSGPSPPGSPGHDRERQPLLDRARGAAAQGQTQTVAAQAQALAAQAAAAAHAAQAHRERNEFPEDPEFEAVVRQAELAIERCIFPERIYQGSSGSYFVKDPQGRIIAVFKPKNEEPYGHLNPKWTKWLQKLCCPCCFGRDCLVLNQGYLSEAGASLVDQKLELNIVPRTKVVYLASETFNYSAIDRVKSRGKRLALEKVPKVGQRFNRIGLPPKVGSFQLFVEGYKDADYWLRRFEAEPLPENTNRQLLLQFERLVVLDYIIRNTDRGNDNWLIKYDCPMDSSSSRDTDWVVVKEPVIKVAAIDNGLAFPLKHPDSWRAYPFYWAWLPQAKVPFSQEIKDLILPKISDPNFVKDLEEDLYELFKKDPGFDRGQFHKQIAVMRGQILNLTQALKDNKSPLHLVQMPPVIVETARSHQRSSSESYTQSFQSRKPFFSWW
#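 In this quantitative HTS, ADP production by PI4K2A was quantified luminescently after 1 h at ambient temperature; 100 microM adenosine served as plate-quality control.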
# Nrf2 inh: blocks Nrf2 signaling | A549 ARE-Fluc reporter, luciferase luminescence, 18-24 h | Potency, µM (titrated, usually from 46 µM), inactives show top-dose activity change, negative = inhibition, hits mostly inhibitors | 360,000 tested, 2.1% active | AID 504444; further: potency means the concentration at half of the fitted maximal effect; nearly all actives have a fitted effect of over 60% in size
#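 Nrf2 function is reported as luminescence of an ARE-controlled luciferase in A549 cells. Compounds were tested at several concentrations, and a CellTiter-Fluor read on the same wells flagged cytotoxicity.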
# A549 viability: kills or reduces viability of A549 cells in Nrf2 counter-screen. A549 ARE-Fluc cells, CellTiter-Fluor viability, 18-24 h. Potency, µM (doses to about 46 µM), for the others: at the highest dose activity change, negative = cytotoxicity, most hits filed as inhibitors. 390,000 tested, 0.16% active; further: potency means the concentration at half of the fitted maximal effect
#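 A549 ARE_Fluc cells in 5% FBS OPTI-MEM were exposed to compounds in concentration-response for 18-24 h at 37 deg C. Viability was read by CellTiter-Fluor fluorescence (Ex 405/Em 525) after 30 min, before the luciferase read.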
# KB-3-1 cytotox: kills parental KB-3-1 adenocarcinoma cells; 400,000 tested, 1.4% active; Potency, µM (highest dose often 46.1 µM), usual class: cytotoxic; KB-3-1 viability, CellTiter-Glo ATP luminescence, 72 h; further: potency means the concentration at half of the fitted maximal effect; nearly all actives have a fitted effect of over 60% in size
#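 Screening of KB-3-1 cells (DMEM, 10% FBS, phenol-red free) ran from lowest to highest compound concentration; after 72 h at 37 °C viability was read luminescently and curves fitted.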
# Giardia kill: kills Giardia lamblia; AID 540267; Giardia lamblia trophozoite viability; 340,000 tested, 0.15% active; activity change, % at 7.66 µM, hits read low; in the data active means activity change below about -80%; inconclusive means between about -30% and that limit;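 further: parasites exposed to compound for two days anaerobically before the ATP read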
#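 Luminescence from cellular ATP indicates surviving trophozoites (100 cells/well) following 48 hrs anaerobic compound treatment at 37 deg C; signal develops 15-30 min at room temperature.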
# * hit, by the source's call; i = inactive; ? = inconclusive; · = no result shown; [ ] = remark or other dose. Unless noted, the call rests on the fitted dose curve; in most records, active means well fitted curve in the direction sought with a large enough effect; inconclusive means small, poorly fitted or top-dose-only effect, or another doubt; inactive means no such curve, though single readings can be large; an effect the other way counts as inactive or inconclusive. Unless noted, on the % scale 0 is the no-effect control and ±100 the full control effect.
SMILES,KB-V1 cytotox,PI4K2A block,Nrf2 inh,A549 viability,KB-3-1 cytotox,Giardia kill
O=C(NNC(=O)c1cc(-c2ccccc2)nc2ccccc12)c1csc(N2CCOCC2)n1,i,1,-4%,-10%,i,1
Cn1c(N2CCCCC2)nc2c1c(=O)[nH]c(=O)n2C,i,-6,1%,-1%,i,-13
Cc1c(C(=O)NCc2ccc(C(C)C)cc2)sc(=O)n1Cc1ccc(S(=O)(=O)N(C)C)cc1,2.6µM*,-3,·,·,?,·
CCC(C)Nc1nc(C)nc2c1nnn2Cc1ccccc1 (centres undefined),·,2,·,·,·,·
c1ccc(CN2CCN(c3ncnc4c3[nH]c3ccccc34)CC2)cc1,2.6µM*,4,15µM*,-19%,18µM*,-2
CCOC(=O)c1cc(=O)c2c(OCC(COc3cccc4oc(C(=O)OCC)cc(=O)c34)OC(=O)[C@@H](N)CCCCN)cccc2o1,·,-3,·,·,·,·
N/C(=N/OCC(=O)Nc1cccc2ccccc12)c1nonc1N,15µM*,-1,-6%,?,i,-23
Cc1ccc2c(c1)c1ccc3c(c1n2C)C(=O)C=CC3=O,i,-22,-27%,?,16µM*,9
COc1cccc(N2CCN(c3ncnc4c3nc3n4CCCCC3)CC2)c1,?,5,?,-28%,16µM*,·
O=S1(=O)C=C(SCc2ccc(Cl)c(Cl)c2)Nc2ccccc21,15µM*,-9,·,-19%,?,16
Oc1ccc(NCc2ccccc2F)c2cccnc12,·,·,-5%,-5%,·,·
COc1ccccc1N1CCN(c2ncnc3c2nc2n3CCCC2)CC1,?,-2,21µM*,-16%,i,·
COc1cc(C(=O)NN=Cc2ccc(N(C)C)cc2)cc(OC)c1OC,3.7µM*,0,·,·,1.5µM*,·
Cc1cc(NC(=O)CSCC(=O)Nc2ccccc2OC(F)F)no1,i,0,0%,1%,i,10
CCOC(=O)c1sc2nc(CC(=O)OC)nc(NCCN3CCOCC3)c2c1C,3.7µM*,3,2%,-5%,?,6
COc1ccc(-n2nc3c(N4CCCC(C(=O)NCCc5ccccc5C)C4)nnc(C)c3c2C)cc1 (centres undefined),i,-1,?,-30%,i,·
N#CCC[C@H]1CC[C@]2(CCCN(C(=O)c3ccccc3)C2)O1,·,0,·,·,·,·
Cc1cccc(NC(=O)C(c2ccccc2)N2Cc3ccccc3C2=O)c1C (centres undefined),·,-1,6%,-4%,·,·
COc1ccccc1NC(=O)c1cc2cc(Br)ccc2cc1O,?,3,-32%,-17%,18µM*,28
S=C(Nc1ccc(I)cc1)OC1CCC12CCC(c1ccccc1)CC2 (centres undefined),·,-1,·,·,·,·
CC1CCCC(NC(=O)CSc2ccc(F)cc2)C1C (centres undefined),i,4,-20%,-3%,i,11
NC(=S)N/N=C/c1ccc2cccc(OCc3ccccc3)c2n1,i,2,?,?,i,-21
CC(=O)c1ccc2c(c1)C1C=CCC1C(C(=O)O)N2 (centres undefined),i,-13,-6%,-10%,i,19
COc1cccc(NC(=O)Cn2c(=O)n(Cc3ccc(C(=O)NCc4ccc5c(c4)OCO5)cc3)c(=O)c3ccccc32)c1,i,-2,-19%,-1%,i,·
O=S(=O)(c1ccc(Oc2ccc(Br)cc2F)nc1)N1CCCCC1,23µM*,-2,16µM*,-15%,?,0
SMILES,KB-V1 cytotox,PI4K2A block,Nrf2 inh,A549 viability,KB-3-1 cytotox,Giardia kill
COC(=O)[C@]1(CNC(=O)NCCc2ccc(OC)c(OC)c2)CC(=O)N(C)[C@@H]1c1ccccc1,·,-3,·,·,·,·
Cc1cccc(C(=O)Nc2ccc(C(=O)OCc3cc(=O)n4nc(CC(C)C)sc4n3)cc2)c1,·,2,·,-5%,·,·
Cc1ccc(F)c(NC(=O)Nc2ccc3snnc3c2)c1,i,-4,1%,-3%,i,·
Nc1nc(-c2ccc(NC(=O)c3ccco3)cc2)cs1,i,-3,?,-4%,i,-30
CN(C)CCCN1c2ccc3ccccc3c2Sc2cccc(Cl)c21,15µM*,0,12%,-10%,?,-5
COc1ccc(S(=O)(=O)c2c(Nc3c(C)cccc3C)sc(C(=O)c3ccc4c(c3)OCO4)c2N)cc1,?,0,·,-27%,3.7µM*,·
CC1(C)O[C@@H]2C[C@H]3[C@@H]4CCC5=CC(=O)C=C[C@]5(C)[C@@]4(F)[C@@H](O)C[C@]3(C)[C@]2(C(=O)CO)O1,i,-4,0.0041µM*,-1%,i,-22
C/C(=N\N=C1\NC(=O)C(Cc2ccccc2)S1)c1ccccc1 (centres undefined),i,-4,-13%,-4%,i,-16
CCCOc1ccc(-c2nc(C#N)c(N3CCc4ccccc4C3)o2)cc1,16µM*,0,-8%,7%,i,3
COc1cc2c(c(OC)c1OC)C(=O)CC2,i,8,-8%,-16%,i,-4
CC1CCN(c2ccccc2NC(=S)NC(=O)c2cccs2)CC1,i,0,10%,17%,i,-2
COc1ccc(CNc2ncnc3sccc23)cc1,?,7,10µM*,-1%,?,-1
O=c1cc(O)n(C2CCCCCC2)c(=O)[nH]1,?,-51*,10%,0%,i,-6
CC1(C)Cc2cccc(OCC(=O)Nc3ccccc3F)c2O1,i,0,10%,-1%,i,10
Cc1ccc2nc(SCc3cccc([N+](=O)[O-])c3)nc(C)c2c1,?,4,14%,1%,i,36
CCOc1ccc(Nc2cc(=O)oc3ccccc23)cc1,13µM*,7,?,-1%,i,4
COc1cc(C2c3cc4c(cc3OC(NCCc3ccccc3)C2C)OCO4)cc(OC)c1OC (centres undefined),2.9µM*,-1,24%,?,4.1µM*,-5
Cc1ccc2nc(N(CCCN(C)C)C(=O)c3ccc(S(=O)(=O)N4CCc5ccccc5C4)cc3)sc2c1,21µM*,-3,21µM*,?,?,-4
Cc1ccnc(NC(=S)N2CCN(c3ccc(Cl)cc3)CC2)c1,i,·,·,·,i,·
O=C(c1ccc(Cl)c(S(=O)(=O)N2CCOCC2)c1)N1CCc2ccccc2C1,3.7µM*,-1,2%,4%,21µM*,22
